Reference: PubChem BioAssay (Tox21)
Several values for one entry are separate records, joined by “and”; a condition that tells them apart may be missing. Equal values may be shown once. Records with an inconclusive call do not appear. Some structures have more than one record in an assay (separate samples or runs), and their calls can disagree. Activity calls are given as the source filed them. Unless noted, the call rests on the fitted dose curve; in most records, active means well fitted curve in the direction sought with a large enough effect in the repeat runs; inconclusive means weak or mixed curves; inactive means no such curve, though single readings can be large; an effect the other way counts as inactive or inconclusive.

Experiments:
[1] = qHTS assay to identify small molecule agonists of the hypoxia (HIF-1) signaling pathway - cell viability counter screen (AID 1224844; calls by dose curve; further: nearly all actives have a fitted effect of over 50% in size; further: potency means the concentration at half of the fitted maximal effect)
Method in brief: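 Cytotoxicity was measured in parallel with the HRE-driven beta-lactamase readout: after 17 hrs of compound exposure at 37C, HRE-bla ME-180 cells received CellTiter-Glo and luminescence was recorded 30 min later.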

[2] = qHTS assay to identify small molecule agonists of the hypoxia (HIF-1) signaling pathway (AID 1224846; active means well fitted activation curve with a large enough effect in the signal ratio in the repeat runs, not every such curve was filed as active; the % refers to the signal ratio; further: potency means the concentration at half of the fitted maximal effect)
Method in brief: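 Compounds from the Tox21 10K library, dissolved in DMSO, are tested for induction of a hypoxia response element–controlled beta-lactamase reporter in ME-180 cells. Exposure lasts 17 hrs at 37C after a 5 hr settling period, followed by CCF4-AM FRET substrate.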

[3] = qHTS assay to identify small molecule agonists of H2AX - cell viability counter screen (AID 1224847; calls by dose curve; further: nearly all actives have a fitted effect of over 30% in size; further: potency means the concentration at half of the fitted maximal effect)
Method in brief: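 Compounds tested at 15 concentrations were incubated 3 hr at 37C with wild-type CHO-K1 cells; cellular ATP-based luminescence (CellTiter-Glo) indicated viability.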

[4] = qHTS assay to identify small molecule antagonists of the estrogen related receptor (ERR) signaling pathway from Tox21 library (AID 1224848); further: nearly all actives have a fitted effect of over 50% in size; further: potency means the concentration at half of the fitted maximal effect
Method in brief: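 Quantitative high-throughput format: ERR reporter cells (2,000/well) pre-incubated 6 h, treated 18 h at 37 C with compounds in DMSO alongside positive and negative controls, then read by ONE-Glo luminescence.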

[5] = qHTS assay to identify small molecule agonists of the estrogen related receptor (ERR) signaling pathway from Tox21 library (AID 1224849; calls by dose curve; further: nearly all actives have a fitted effect of over 15% in size); conditions: ERR reporter cell line, ONE-Glo luciferase, 18 h
Method in brief: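 Cells carrying the ERR reporter were plated and allowed to settle for 6 h, exposed to library compounds for 18 h at 37 C, then lysed with ONE-Glo and luminescence measured.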

[6] = qHTS RealTime-Glo MT Cell Viability Assay in HepG2 cells - 24 hour (AID 1224867); further: nearly all actives have a fitted effect of over 50% in size; further: potency means the concentration at half of the fitted maximal effect
Method in brief: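 Cell number in HepG2 cultures estimated from NanoLuc luminescence generated by metabolic reduction of a prosubstrate by living cells. The homogeneous, nonlytic format allowed repeated reads at 0, 8, 16, 24, 32 and 40 h of compound exposure.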

[7] = qHTS RealTime-Glo MT Cell Viability Assay in HEK293 cells - 32 hour (AID 1224868); further: nearly all actives have a fitted effect of over 50% in size; further: potency means the concentration at half of the fitted maximal effect
Method in brief: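 Homogeneous bioluminescent viability format in HEK293 cells (600 cells/well). Following 5 h at 37 C/5% CO2, 23 nL compound was pintooled; the signal was measured repeatedly during 40 h incubation.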

[8] = A CellTox Green Cytotoxicity Assay to monitor cytotoxicity in HEK293 cells - 0 hour (AID 1224869); further: nearly all actives have a fitted effect of over 50% in size
Method in brief: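 Cells (HEK293, 600/well) and dye reagent are dispensed together. After 5 h at 37 C, 23 nL compound is pinned in. Plates stay at 37 C for 40 h with fluorescence read at 0h, 8h, 16h, 24h, 32h and 40h.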

[9] = qHTS RealTime-Glo MT Cell Viability Assay in HepG2 cells - 40 hour (AID 1224870); further: nearly all actives have a fitted effect of over 50% in size; further: potency means the concentration at half of the fitted maximal effect
Method in brief: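 HepG2 cells (600/well) mixed with RealTime-Glo MT reagent, settled 5 h at 37 C/5% CO2 before compound addition. Nonlytic NanoLuc luminescence from viable-cell prosubstrate reduction read repeatedly during 40 h treatment at 37 C.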

[10] = qHTS assay to identify small molecule agonists of H2AX (AID 1224845; active means well fitted activation curve with a large enough effect in the signal ratio in the repeat runs, not every such curve was filed as active; the % refers to the signal ratio; further: potency means the concentration at half of the fitted maximal effect)
Method in brief: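 Wild-type CHO-K1 cells, plated overnight, exposed 3hr at 37C to 15 concentrations (0.76% DMSO final). Lysed, then HTRF anti-pH2AX (S139) cryptate and anti-H2AX-d2 antibodies, 24 hr room temperature; 665/620 nm emission read.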

[11] = at 92.4 µM (top of the series) unless noted
On the % scale 0 is the no-effect control and ±100 the full control effect.

O=C(O)c1ccc(Cl)c(Cl)c1
inactive: Potency [1] | Potency [2] | Potency [3] | Potency [4] | activity change, positive = activation [5, 11] -1.94% | Potency [6] | Potency [7] | Potency [8] | Potency [9]

CCCCCCCCOC(=O)c1ccc(O)cc1
inactive: Potency [10] | Potency [6] | Potency [8] | Potency [9]
active: Potency [1] 48.8 µM | Potency [3] 89.5 µM and 101 µM | Potency [7] 27.4 µM

CC(C)(C)CC(C)(C)c1ccc(O)c(Cc2ccc(Cl)cc2Cl)c1
active: Potency [1] 9.52 µM | Potency [10] 19.6 µM | Potency [3] 15.6 µM | Potency [7] 21.3 µM
inactive: Potency [8]

CCCC(c1cc(C(C)(C)C)c(O)cc1C)c1cc(C(C)(C)C)c(O)cc1C
inactive: Potency [10] | activity change, positive = activation [5, 11] -83.3% | Potency [8]
active: Potency [1] 9.89 µM | Potency [4] 15.5 µM | Potency [6] 39.4 µM | Potency [7] 19.7 µM | Potency [9] 31.3 µM

Cn1cc(C(=O)[C@@H]2CCc3nc[nH]c3C2)c2ccccc21
inactive: Potency [1] | Potency [10] | Potency [4] | activity change, positive = activation [5, 11] -13.3% [at 42.5 µM] | Potency [6] | Potency [8] | Potency [9]

Nc1c2ccccc2nc2ccccc12
inactive: activity change, positive = activation ([5]; at 42.5 µM (top of the series)) -23% | activity change, positive = activation ([5]; at 92.4 µM (top of the series)) -63.6% | Potency [8]
active: Potency [1] 13.6 µM | Potency [10] 88.6 µM | Potency [4] 2.69 µM | Potency [7] 7.66 µM and 2.39 µM | Potency [9] 24.2 µM and 13.4 µM

C=CC(=O)OCC(CO)(COC(=O)C=C)COC(=O)C=C
active: Potency [1] 4.38 µM and 17.4 µM | Potency [4] 8.66 µM and 13.7 µM | Potency [6] 11 µM and 12.3 µM | Potency [7] 3.48 µM | Potency [9] 12.3 µM and 19.5 µM
inactive: Potency [3] | activity change, positive = activation [5, 11] -68.9% and -80.3% | Potency [8]

Clc1ccccc1C(c1ccccc1)(c1ccccc1)n1ccnc1
21.9 µM (active) and inactive: Potency [6]
40.1 µM (active) and inactive: Potency [3]
inactive: activity change, positive = activation ([5]; at 42.5 µM (top of the series)) -60.3% | activity change, positive = activation ([5]; at 92.4 µM (top of the series)) -72.6% | Potency [8]
active: Potency [1] 21.9 µM | Potency [4] 3.86 µM and 11.9 µM | Potency [7] 21.9 µM and 6.74 µM
24.5 µM (active) and inactive: Potency [9]

N=C1N=C(N)c2cc3ccccc3cc21
inactive: Potency [8]
active: Potency [1] 15.5 µM | Potency [3] 127 µM | Potency [4] 68.6 µM | activity change, positive = activation [5, 11] 2.31% | Potency [6] 47.6 µM [cytotoxic] | Potency [7] 19.5 µM | Potency [9] 24.5 µM [cytotoxic]

CCCCCCCCCCCCc1ccc(O)cc1
active: Potency [1] 24.5 µM | Potency [3] 45 µM | Potency [4] 54.5 µM | Potency [6] 49 µM | Potency [7] 43.6 µM | Potency [9] 54.9 µM
inactive: activity change, positive = activation [5, 11] -63.6% | Potency [8]

C[C@@H](NCCCc1cccc(C(F)(F)F)c1)c1cccc2ccccc12
inactive: activity change, positive = activation [5, 11] -58.9% [at 42.5 µM] | Potency [8]
active: Potency [1] 23.9 µM | Potency [3] 49.2 µM | Potency [4] 26.6 µM | Potency [6] 16.9 µM | Potency [7] 23.9 µM | Potency [9] 15.1 µM

O=C1CCCc2c1cc1ccc3cccc4ccc2c1c34
inactive: Potency [6] | Potency [8] | Potency [9]
active: Potency [1] 44.2 µM | Potency [2] 49.6 µM | Potency [7] 11.1 µM

Clc1ccc2cc3ccccc3cc2c1
active: Potency [2] 30.9 µM
inactive: Potency [1] | Potency [3] | Potency [4] | activity change, positive = activation [5, 11] 8.76% | Potency [6] | Potency [8] | Potency [9]

CC1(C)CCC(C)(C)c2cc(C(=O)Nc3ccc(C(=O)O)cc3)ccc21
inactive: Potency [1] | Potency [2] | activity change, positive = activation [5, 11] -24.2% | Potency [6] | Potency [7] | Potency [8] | Potency [9]

CCCCCCCC[P+](CCCCCCCC)(CCCCCCCC)CCCCCCCC
inactive: activity change, positive = activation [5, 11] -78.2% | Potency [8]
active: Potency [1] 3.45 µM | Potency [3] 7.95 µM | Potency [4] 0.108 µM | Potency [6] 13.7 µM | Potency [7] 0.434 µM | Potency [9] 10.9 µM

CCC(C)Nc1ccc(NC(C)CC)cc1 (stereo unspecified)
active: Potency [1] 12.5 µM | Potency [3] 23 µM | Potency [4] 6.23 µM | Potency [6] 17.7 µM | Potency [7] 4.45 µM | Potency [9] 17.7 µM
inactive: activity change, positive = activation [5, 11] -80.2% | Potency [8]

N=C1C=CC(=C(c2ccc(N)cc2)c2ccc(N)cc2)C=C1
active: Potency [3] 28.4 µM | Potency [4] 2.17 µM | Potency [6] 24.5 µM | Potency [7] 2.19 µM | Potency [9] 38.9 µM
inactive: Potency [1] | activity change, positive = activation [5, 11] -66.1% | Potency [8]

CCN(C(=O)N(CC)c1ccccc1)c1ccccc1
inactive: Potency [1] | Potency [2] | activity change, positive = activation [5, 11] -25.8% | Potency [6] | Potency [8] | Potency [9]
